The full data set covers some 21,000 targets. This sample favours those with the largest changes.

Compound in this test: Cc1cc(ccc1-c1ccccc1)C(=O)N1CCCN(CC1)C(=O)CCl [compound 10]
As to the kind of experiment: probe-labelled cysteine peptide fold change vs DMSO (competition) (log2 fold change); higher = less target engagement (more negative = stronger competition). The following applies: THP-1, incubation time: 4 h.
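Further: competitive profiling in live THP-1 cells: cysteine peptides tagged with an iodoacetamide desthiobiotin (IA-DTB) probe, intensity after compound treatment relative to DMSO-treated cells.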

Chain of UniProt P40818 (P40818 whole entry, looked up): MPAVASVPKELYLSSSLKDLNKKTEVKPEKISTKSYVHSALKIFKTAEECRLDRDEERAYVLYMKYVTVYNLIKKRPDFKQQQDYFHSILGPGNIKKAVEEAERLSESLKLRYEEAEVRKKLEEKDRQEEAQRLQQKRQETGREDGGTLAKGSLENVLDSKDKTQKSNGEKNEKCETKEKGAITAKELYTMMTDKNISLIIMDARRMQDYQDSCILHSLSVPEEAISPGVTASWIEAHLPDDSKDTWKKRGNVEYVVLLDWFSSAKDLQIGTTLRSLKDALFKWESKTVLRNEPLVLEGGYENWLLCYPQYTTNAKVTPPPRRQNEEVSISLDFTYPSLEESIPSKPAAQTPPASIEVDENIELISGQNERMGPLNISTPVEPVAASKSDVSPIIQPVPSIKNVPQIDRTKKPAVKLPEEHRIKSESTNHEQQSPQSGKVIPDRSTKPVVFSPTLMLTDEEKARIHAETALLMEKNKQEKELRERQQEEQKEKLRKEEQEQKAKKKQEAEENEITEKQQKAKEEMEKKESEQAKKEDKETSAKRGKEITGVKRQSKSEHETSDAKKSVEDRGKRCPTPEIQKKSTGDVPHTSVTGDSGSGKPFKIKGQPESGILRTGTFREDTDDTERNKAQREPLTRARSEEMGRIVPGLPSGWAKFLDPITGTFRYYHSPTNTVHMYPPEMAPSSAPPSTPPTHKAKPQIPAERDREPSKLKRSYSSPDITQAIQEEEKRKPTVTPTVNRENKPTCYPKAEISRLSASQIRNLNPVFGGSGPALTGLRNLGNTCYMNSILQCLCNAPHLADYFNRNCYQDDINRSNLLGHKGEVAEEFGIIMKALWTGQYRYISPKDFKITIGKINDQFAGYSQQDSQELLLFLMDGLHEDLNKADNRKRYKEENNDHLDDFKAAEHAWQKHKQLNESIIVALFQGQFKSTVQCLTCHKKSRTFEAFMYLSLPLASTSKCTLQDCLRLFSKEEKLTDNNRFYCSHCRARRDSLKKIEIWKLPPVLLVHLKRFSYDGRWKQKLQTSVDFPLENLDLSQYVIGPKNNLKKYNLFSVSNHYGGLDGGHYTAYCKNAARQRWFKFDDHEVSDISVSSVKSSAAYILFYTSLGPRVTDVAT
Chain of UniProt Q96Q11 (Q96Q11 whole entry): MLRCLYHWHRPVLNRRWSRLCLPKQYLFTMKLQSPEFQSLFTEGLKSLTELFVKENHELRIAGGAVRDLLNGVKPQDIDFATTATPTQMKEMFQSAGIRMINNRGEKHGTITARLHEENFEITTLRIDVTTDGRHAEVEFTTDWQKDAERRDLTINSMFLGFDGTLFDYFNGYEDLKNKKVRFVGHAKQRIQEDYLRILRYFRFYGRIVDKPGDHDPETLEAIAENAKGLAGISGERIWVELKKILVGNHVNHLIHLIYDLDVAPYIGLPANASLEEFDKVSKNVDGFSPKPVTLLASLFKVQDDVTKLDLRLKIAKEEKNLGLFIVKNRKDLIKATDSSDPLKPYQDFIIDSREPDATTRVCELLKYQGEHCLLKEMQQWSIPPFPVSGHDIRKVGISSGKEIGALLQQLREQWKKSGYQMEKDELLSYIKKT
Chain of UniProt Q9Y5T5 (Q9Y5T5 whole entry, looked up): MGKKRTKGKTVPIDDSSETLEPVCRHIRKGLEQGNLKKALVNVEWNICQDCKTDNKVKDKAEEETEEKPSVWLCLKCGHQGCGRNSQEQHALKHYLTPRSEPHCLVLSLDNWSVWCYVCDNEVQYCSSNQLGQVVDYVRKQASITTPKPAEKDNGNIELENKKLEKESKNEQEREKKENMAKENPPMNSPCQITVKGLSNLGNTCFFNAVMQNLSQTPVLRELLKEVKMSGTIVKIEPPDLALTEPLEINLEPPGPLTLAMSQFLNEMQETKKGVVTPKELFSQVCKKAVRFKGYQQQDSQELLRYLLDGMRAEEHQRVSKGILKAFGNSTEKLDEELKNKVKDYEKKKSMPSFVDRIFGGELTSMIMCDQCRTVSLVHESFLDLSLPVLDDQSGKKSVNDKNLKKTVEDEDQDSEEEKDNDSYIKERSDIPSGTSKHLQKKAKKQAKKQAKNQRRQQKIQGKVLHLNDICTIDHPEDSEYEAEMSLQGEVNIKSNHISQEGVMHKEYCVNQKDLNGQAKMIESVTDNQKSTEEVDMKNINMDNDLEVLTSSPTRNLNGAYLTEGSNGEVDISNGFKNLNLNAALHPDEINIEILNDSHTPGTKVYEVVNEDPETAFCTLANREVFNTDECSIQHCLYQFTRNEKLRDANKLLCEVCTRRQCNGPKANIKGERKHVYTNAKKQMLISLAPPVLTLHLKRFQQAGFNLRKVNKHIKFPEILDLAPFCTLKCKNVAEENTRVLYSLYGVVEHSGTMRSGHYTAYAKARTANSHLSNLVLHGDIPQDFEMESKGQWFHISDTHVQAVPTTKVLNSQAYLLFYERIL
Chain of UniProt Q8IWV7 (Q8IWV7 whole entry, looked up): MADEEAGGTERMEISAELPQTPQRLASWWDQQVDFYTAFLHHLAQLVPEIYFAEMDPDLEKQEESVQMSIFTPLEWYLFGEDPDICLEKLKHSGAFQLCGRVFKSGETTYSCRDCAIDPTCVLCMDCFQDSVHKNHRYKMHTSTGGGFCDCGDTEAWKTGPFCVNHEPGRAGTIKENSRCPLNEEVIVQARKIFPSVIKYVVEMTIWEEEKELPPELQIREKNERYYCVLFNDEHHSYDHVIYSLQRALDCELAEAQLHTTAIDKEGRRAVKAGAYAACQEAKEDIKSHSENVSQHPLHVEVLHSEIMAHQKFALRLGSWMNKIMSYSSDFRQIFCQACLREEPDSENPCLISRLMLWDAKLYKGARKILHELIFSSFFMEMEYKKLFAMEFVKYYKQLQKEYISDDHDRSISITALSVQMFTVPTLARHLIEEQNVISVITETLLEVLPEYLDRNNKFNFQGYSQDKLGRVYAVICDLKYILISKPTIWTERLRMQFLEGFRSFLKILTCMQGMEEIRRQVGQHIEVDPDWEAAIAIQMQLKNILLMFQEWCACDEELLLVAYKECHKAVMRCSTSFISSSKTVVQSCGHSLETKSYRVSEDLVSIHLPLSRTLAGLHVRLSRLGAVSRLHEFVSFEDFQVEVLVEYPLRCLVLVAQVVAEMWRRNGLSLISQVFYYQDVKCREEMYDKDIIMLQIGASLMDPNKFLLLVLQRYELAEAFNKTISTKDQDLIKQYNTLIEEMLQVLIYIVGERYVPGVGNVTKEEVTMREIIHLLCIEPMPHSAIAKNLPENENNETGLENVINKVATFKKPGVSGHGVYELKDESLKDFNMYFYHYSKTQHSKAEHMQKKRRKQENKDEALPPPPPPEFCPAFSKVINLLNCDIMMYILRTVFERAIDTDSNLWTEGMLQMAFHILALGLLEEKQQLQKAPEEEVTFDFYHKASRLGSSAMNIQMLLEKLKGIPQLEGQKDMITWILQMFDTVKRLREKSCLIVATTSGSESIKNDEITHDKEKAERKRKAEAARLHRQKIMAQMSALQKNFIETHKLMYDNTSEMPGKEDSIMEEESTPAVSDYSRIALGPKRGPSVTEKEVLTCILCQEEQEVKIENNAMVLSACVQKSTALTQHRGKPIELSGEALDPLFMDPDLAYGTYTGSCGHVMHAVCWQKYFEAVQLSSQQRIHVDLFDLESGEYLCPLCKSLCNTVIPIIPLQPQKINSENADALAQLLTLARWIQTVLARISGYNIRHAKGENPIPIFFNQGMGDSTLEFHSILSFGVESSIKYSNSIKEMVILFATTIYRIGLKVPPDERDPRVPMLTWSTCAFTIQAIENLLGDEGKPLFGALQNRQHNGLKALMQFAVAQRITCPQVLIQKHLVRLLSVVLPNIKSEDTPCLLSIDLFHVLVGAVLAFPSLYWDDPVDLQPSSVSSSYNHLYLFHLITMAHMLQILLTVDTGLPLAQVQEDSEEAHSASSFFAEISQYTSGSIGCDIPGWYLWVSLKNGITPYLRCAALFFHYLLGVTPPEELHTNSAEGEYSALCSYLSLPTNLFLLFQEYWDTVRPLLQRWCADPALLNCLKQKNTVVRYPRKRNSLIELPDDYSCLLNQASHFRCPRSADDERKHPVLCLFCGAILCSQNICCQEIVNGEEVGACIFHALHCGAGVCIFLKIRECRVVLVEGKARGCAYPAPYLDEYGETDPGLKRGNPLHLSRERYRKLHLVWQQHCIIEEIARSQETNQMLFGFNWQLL
Chain of UniProt Q96PU4 (Q96PU4 whole entry, looked up): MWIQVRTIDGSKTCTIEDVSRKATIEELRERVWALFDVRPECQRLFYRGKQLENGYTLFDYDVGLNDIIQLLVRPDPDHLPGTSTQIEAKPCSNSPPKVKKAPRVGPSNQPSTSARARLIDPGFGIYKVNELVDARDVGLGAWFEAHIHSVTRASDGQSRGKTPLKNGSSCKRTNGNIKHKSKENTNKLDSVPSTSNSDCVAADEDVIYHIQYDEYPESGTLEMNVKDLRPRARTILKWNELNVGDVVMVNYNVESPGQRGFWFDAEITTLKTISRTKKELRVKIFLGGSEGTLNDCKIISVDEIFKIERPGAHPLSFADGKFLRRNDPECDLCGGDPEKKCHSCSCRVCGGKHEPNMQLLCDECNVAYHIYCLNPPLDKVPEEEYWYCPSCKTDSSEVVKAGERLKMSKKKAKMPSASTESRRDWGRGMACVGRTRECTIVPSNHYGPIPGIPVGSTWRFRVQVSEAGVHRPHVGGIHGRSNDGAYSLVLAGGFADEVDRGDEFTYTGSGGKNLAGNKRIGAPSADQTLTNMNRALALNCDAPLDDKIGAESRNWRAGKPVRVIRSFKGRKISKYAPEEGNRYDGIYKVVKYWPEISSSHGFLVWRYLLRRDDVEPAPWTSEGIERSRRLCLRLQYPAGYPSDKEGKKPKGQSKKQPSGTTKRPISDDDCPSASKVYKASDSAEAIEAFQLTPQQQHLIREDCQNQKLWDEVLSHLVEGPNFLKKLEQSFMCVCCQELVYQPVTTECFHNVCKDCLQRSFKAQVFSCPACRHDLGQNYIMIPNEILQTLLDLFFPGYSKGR
Chain of UniProt Q99757 (Q99757 whole entry, looked up): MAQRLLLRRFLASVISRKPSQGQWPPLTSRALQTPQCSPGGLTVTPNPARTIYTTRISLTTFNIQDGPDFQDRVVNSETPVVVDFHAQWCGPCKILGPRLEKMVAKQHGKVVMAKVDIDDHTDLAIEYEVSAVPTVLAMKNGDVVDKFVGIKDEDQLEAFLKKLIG

For the target “UGGT1_Q9NYU2_880_MDFILSHAVYCR (UniProt Q9NYU2)”, the “probe-labelled cysteine peptide fold change” value is 0.117 (10 µM) and 0.39 (50 µM).

Turning to “USP15_Q9Y4E8_633+634_ISTETEETEGSLHCCK (UniProt Q9Y4E8)”, the “probe-labelled cysteine peptide fold change” value is, setting by setting: (10 µM) -0.567; (50 µM) -1.51.

For the target “UROS_P10746_143_ESSALPLLFPCGNLKR (UniProt P10746)”, the “probe-labelled cysteine peptide fold change” value (10 µM) is -0.128 and the “probe-labelled cysteine peptide fold change” value (50 µM) is -0.405.

Turning to “TTF1_Q15361_445_KTQACLASK (UniProt Q15361)”, the “probe-labelled cysteine peptide fold change” value is -0.039 (10 µM) and -0.411 (50 µM).

As for “UBN1_Q9NPG3_711_VGGVLCTEEK (UniProt Q9NPG3)”, the “probe-labelled cysteine peptide fold change” value is, setting by setting: (10 µM) -0.0763; (50 µM) 0.0664.

Turning to “USP22_Q9UPT9_171_KITSNCTIGLR (UniProt Q9UPT9)”, the “probe-labelled cysteine peptide fold change” value (10 µM) is -0.315 and the “probe-labelled cysteine peptide fold change” value (50 µM) was -0.757.

As for “TRAPPC11_Q7Z392_615_ADCPHPIR (UniProt Q7Z392)”, the “probe-labelled cysteine peptide fold change” value is, setting by setting: (10 µM) 0.126; (50 µM) 0.142.

On to “TRA2B_P62995_119_ANPDPNCCLGVFGLSLYTTER (UniProt P62995)”, for which the “probe-labelled cysteine peptide fold change” value by setting is: (10 µM) 0.163; (50 µM) 0.111.

In the case of “TPRKB_Q9Y3C4_167_LSSQEESIGTLLDAIICR (UniProt Q9Y3C4)”, the “probe-labelled cysteine peptide fold change” value is, setting by setting: (10 µM) 0.0132; (50 µM) -0.163.

On to “UQCRC1_P31930_154_AVELLGDIVQNCSLEDSQIEK (UniProt P31930)”, for which the “probe-labelled cysteine peptide fold change” value amounted to 0.114 (10 µM) and 0.272 (50 µM).

Take “TRIM59_Q8IWR1_208_SFLTALCDVGNLINQEYTPQIER<|>IFT80_Q9P2H3-3_208_SFLTALCDVGNLINQEYTPQIER (UniProt Q9P2H3+Q8IWR1)”: the “probe-labelled cysteine peptide fold change” value runs as follows: (10 µM) 0.237; (50 µM) -0.00617.

For the target “TXN2_Q99757_90+93_VVNSETPVVVDFHAQWCGPCK (UniProt Q99757)”, the “probe-labelled cysteine peptide fold change” value is, setting by setting: (10 µM) -1.92; (50 µM) -2.07.

On to “USP34_Q70CQ2_1330_KGEGVQLPASCLPPPQK (UniProt Q70CQ2)”, for which the “probe-labelled cysteine peptide fold change” value was -0.079 (10 µM) and -0.0424 (50 µM).

Regarding “TRIM28_Q13263_221+229_HEPLVLFCESCDTLTCR (UniProt Q13263)”, the “probe-labelled cysteine peptide fold change” value is, setting by setting: (10 µM) -0.0841; (50 µM) -0.368.

Consider “TRNT1_Q96Q11_373_YQGEHCLLK (UniProt Q96Q11)”, for which the “probe-labelled cysteine peptide fold change” value (10 µM) is -0.39 and the “probe-labelled cysteine peptide fold change” value (50 µM) was -1.54.

For the target “TTC39C_Q8N584_517_AVKDELCR (UniProt Q8N584)”, the “probe-labelled cysteine peptide fold change” value runs as follows: (10 µM) -0.00819; (50 µM) -0.291.

As for “UROS_P10746_119_IGLDTEGETCGNAEK (UniProt P10746)”, the “probe-labelled cysteine peptide fold change” value is -0.0553 (10 µM) and -0.0029 (50 µM).

Regarding “USP3_Q9Y6I4_385_SFTDLEELDETELYMCHK (UniProt Q9Y6I4)”, the “probe-labelled cysteine peptide fold change” value by setting is: (10 µM) -0.114; (50 µM) -0.984.

“TPRA1_Q86W33_296_CQVDETEEPDVHLPQPYAVAR (UniProt Q86W33)”: the “probe-labelled cysteine peptide fold change” value reads like this: (10 µM) -0.418; (50 µM) -1.52.

For the target “VAV3_Q9UKW4_187_CPENDIR (UniProt Q9UKW4)”, the “probe-labelled cysteine peptide fold change” value (10 µM) is -0.136 and the “probe-labelled cysteine peptide fold change” value (50 µM) is -0.136.

In the case of “USP8_P40818_809_NCYQDDINR (UniProt P40818)”, the “probe-labelled cysteine peptide fold change” value (10 µM) is -0.199 and the “probe-labelled cysteine peptide fold change” value (50 µM) is -1.27.

Consider “UBE2T_Q9NPD8_24_ELHMLATEPPPGITCWQDK (UniProt Q9NPD8)”, for which the “probe-labelled cysteine peptide fold change” value was -0.209 (10 µM) and -0.165 (50 µM).

With “TRPM4_Q8TD43_759_QSGRPGCCGGR (UniProt Q8TD43)”, the “probe-labelled cysteine peptide fold change” value was -0.788 (10 µM) and -2.09 (50 µM).

Turning to “USP16_Q9Y5T5_24_TVPIDDSSETLEPVCR (UniProt Q9Y5T5)”, the “probe-labelled cysteine peptide fold change” value reads like this: (10 µM) -0.224; (50 µM) -0.204.

For “TXNDC5_Q8NBS9_353_FYAPWCGHCK (UniProt Q8NBS9)”, the “probe-labelled cysteine peptide fold change” value (10 µM) was -0.372 and the “probe-labelled cysteine peptide fold change” value (50 µM) was -1.61.

As to “USP34_Q70CQ2_3118_SNIRPPRPELNMCLLPTMVETSK (UniProt Q70CQ2)”, the “probe-labelled cysteine peptide fold change” value runs as follows: (10 µM) 0.146; (50 µM) -0.174.

With “UHRF2_Q96PU4_42_VWALFDVRPECQR (UniProt Q96PU4)”, the “probe-labelled cysteine peptide fold change” value is -0.064 (10 µM) and 0.118 (50 µM).

On to “VARS2_Q5ST30_549_QLWWGHQIPAYLVVEDHAQGEEDCWVVGR (UniProt Q5ST30)”, for which the “probe-labelled cysteine peptide fold change” value runs as follows: (10 µM) 0.149; (50 µM) 0.141.

As for “UROD_P06132_308_TVTLQGNLDPCALYASEEEIGQLVK (UniProt P06132)”, the “probe-labelled cysteine peptide fold change” value (10 µM) is -0.0737 and the “probe-labelled cysteine peptide fold change” value (50 µM) came to 0.0622.

As for “UBXN7_O94888_478_KLSHLDYDITLQEAGLCPQETVFVQER (UniProt O94888)”, the “probe-labelled cysteine peptide fold change” value (10 µM) was 0.134 and the “probe-labelled cysteine peptide fold change” value (50 µM) is -0.0436.

Consider “UTP20_O75691_242_NMFHSCTGQAVK (UniProt O75691)”, for which the “probe-labelled cysteine peptide fold change” value runs as follows: (10 µM) -0.122; (50 µM) 0.227.

“TRANK1_O15050_1930_QHGCLLEAAR (UniProt O15050)”: the “probe-labelled cysteine peptide fold change” value is, setting by setting: (10 µM) -0.0687; (50 µM) -0.106.

On to “UBR2_Q8IWV8_1360_ILSDEDKPLFGPLPCR (UniProt Q8IWV8)”, for which the “probe-labelled cysteine peptide fold change” value was -0.203 (10 µM) and -0.412 (50 µM).

Take “UBR1_Q8IWV7_1101_EVLTCILCQEEQEVK (UniProt Q8IWV7)”: the “probe-labelled cysteine peptide fold change” value was -0.162 (10 µM) and 0.733 (50 µM).

As for “TUBG1_P23258_138_IHEDIFDIIDREADGSDSLEGFVLCHSIAGGTGSGLGSYLLER<|>TUBG2_Q9NRH3_138_IHEDIFDIIDREADGSDSLEGFVLCHSIAGGTGSGLGSYLLER (UniProt Q9NRH3+P23258)”, the “probe-labelled cysteine peptide fold change” value (10 µM) was 0.194 and the “probe-labelled cysteine peptide fold change” value (50 µM) was -0.0593.

With “USP19_O94966_656+659_LVCPVCAK (UniProt O94966)”, the “probe-labelled cysteine peptide fold change” value by setting is: (10 µM) -0.159; (50 µM) -1.2.
